This passage reports growth inhibition results from PubChem BioAssay (NCI).

The panel holds about 79,000 compounds, 15% with a hit somewhere; the sample as a whole holds those more often. A number with no mark means an inactive call. Rule as the data show it: active = growth inhibition above about 70%; inactive = the rest.

The test is described as follows: NCI Yeast Anticancer Drug Screen. Data for the rad50 strain (AID 155).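 Also: 0% = growth of vehicle-only cultures of the same strain.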 The following applies: S. cerevisiae rad50 strain growth inhibition; at 50.0 µM; hits give high values. An outline of the steps:
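Yeast carrying a defined DNA repair defect were exposed to test compounds, and growth was compared with vehicle-treated controls to give percent inhibition.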
Take `N#CCC(=O)O`: the growth inhibition was -0.2%.

On to `O=C(/C=C(/CC(=O)c1ccccc1)C(=O)c1ccccc1)c1ccccc1`, for which the growth inhibition was -13.1%. To `CCCCCCCCCCCCP(=O)(O)O` belongs -8.2%.

For `O=C1CCC(=O)N1CCc1cccc2ccccc12`, the growth inhibition is 5.45%. Turning to `O=C(O)/C=C/C(=O)Nc1ccc(Cl)cc1C(=O)c1ccccc1`, the growth inhibition is 24.6%. As for `N[N+]1(CCS(N)(=O)=O)CCOCC1`, the growth inhibition was -1.95%.

Consider `NC(=S)c1ccccn1`, for which the growth inhibition was 18.6%. As for `CC(C)Oc1ccc(CCOC(=O)Nc2cccc3ccccc23)cc1`, the figure is -0.5%. On to `C[Si](C)(C)O[Si](C)(C)CCl`, for which the growth inhibition was -28.9%. Regarding `CC(C)(C)c1cc(-c2cc(C(C)(C)C)nc(N)n2)nc(N)n1`, the growth inhibition was -4.9%. For the compound `NC(CSS(=O)(=O)O)C(=O)O` (stereo not drawn), the growth inhibition was 3.05%. As for `O=[N+]([O-])c1ccc(CN2CCC(C(=S)Nc3ccccc3)=C2c2ccccc2)cc1`, the growth inhibition is 9.6%. As for `CCCCNC(=O)CCC(NS(=O)(=O)c1ccc(C)cc1)C(=O)NCCCC` (stereo not drawn), the figure is 5.1%; as for `COc1c(C=O)c2c(c(OC)c1OC)-c1ccc(OC)c(=O)cc1[C@@H](NC(C)=O)CC2`, 12.5%; as for `CCC(=O)OCC(OC(=O)CC)c1ccccc1` (stereo not drawn), 3.75%. With `CC(=O)NC1CC2c3ccccc3C1([N+](=O)[O-])c1ccccc12` (stereo not drawn), the growth inhibition is 4.1%. For the compound `CCNC1CC(C(C)(C)NCC)CC=C1C` (stereo not drawn), the growth inhibition was -31.4%. As for `COC(=O)C1=C(C(=O)OC)C(=Nc2ccccc2)c2ccccc2C1=O`, the growth inhibition is 46.8%.
